We go through 53 molecules from ChEMBL document CHEMBL4808148, “HDAC6 screening dataset using tau-based substrate in an enzymatic assay yields selective inhibitors and activators” (2021).

A word on the inhibition: it is the relative decrease from the control value, in per cent.

Out of some 5,600 compounds screened, about 150 (2.7%) showed an effect of 50% or more. The entries come from a sample that favours strong results as a whole.

The target in the assay is T1, Protein deacetylase HDAC6 (Homo sapiens) (UniProt Q9UBN7).
T1 sequence (whole entry): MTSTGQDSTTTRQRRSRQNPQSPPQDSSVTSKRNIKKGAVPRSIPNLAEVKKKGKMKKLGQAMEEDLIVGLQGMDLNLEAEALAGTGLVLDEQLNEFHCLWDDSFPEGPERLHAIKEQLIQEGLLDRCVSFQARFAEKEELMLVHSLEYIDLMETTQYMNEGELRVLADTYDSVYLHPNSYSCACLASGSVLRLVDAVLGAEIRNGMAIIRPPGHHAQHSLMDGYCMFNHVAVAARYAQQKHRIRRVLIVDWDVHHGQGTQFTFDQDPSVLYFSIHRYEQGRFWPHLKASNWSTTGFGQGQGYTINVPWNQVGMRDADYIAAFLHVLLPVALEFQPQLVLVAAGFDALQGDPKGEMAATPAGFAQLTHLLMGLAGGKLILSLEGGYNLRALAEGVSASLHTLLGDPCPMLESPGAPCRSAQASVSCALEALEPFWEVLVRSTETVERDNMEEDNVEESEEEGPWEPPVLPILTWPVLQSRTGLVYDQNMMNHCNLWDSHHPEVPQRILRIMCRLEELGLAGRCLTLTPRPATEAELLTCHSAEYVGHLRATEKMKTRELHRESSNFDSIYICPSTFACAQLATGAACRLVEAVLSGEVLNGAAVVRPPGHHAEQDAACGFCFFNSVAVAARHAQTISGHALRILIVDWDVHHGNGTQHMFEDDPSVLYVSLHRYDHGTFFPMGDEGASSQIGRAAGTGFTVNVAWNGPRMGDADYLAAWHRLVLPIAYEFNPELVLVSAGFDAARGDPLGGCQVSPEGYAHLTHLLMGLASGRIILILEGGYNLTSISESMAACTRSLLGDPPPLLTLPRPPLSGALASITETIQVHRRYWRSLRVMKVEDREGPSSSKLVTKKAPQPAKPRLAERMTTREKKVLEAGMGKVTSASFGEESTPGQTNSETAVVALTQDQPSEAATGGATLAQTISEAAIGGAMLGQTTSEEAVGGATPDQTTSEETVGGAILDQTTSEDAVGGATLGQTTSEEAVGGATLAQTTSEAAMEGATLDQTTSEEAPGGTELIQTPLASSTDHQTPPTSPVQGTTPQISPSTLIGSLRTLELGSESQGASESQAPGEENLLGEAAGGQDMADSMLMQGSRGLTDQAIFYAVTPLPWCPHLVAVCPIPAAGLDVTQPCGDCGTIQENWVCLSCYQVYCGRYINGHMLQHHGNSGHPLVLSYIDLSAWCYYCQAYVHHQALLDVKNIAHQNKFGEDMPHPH
To be noted: at 10 µM.

As for `Cn1ccc2cc3c(cc21)CCN3C(=O)Nc1cccnc1`, the inhibition turned out to be 69.4%.

`Nc1c2ccccc2nc2ccccc12`: the inhibition is 4.21%.

Take `O=C(O)CCCCCCCC(=O)O`: the inhibition was 0.37%.

In the case of `Cc1cc(-c2nc(-c3ccc(OC(F)(F)F)cc3)no2)nn1Cc1ccnc(N2CCN(C3CC3)CC2)c1`, the inhibition is -4.46%.

Consider `O=C1Nc2ccccc2C2=NC(CN3CCN(c4ccccc4)CC3)CN12` (stereo not drawn), for which the inhibition stood at -3.43%.

With `CCCCCCCCCCCCCCCC(=O)N[C@@H](CCC(=O)NCCCC[C@H](NC(=O)[C@H](C)NC(=O)[C@H](C)NC(=O)[C@H](CCC(N)=O)NC(=O)CNC(=O)[C@H](CCC(=O)O)NC(=O)[C@H](CC(C)C)NC(=O)[C@H](Cc1ccc(O)cc1)NC(=O)[C@H](CO)NC(=O)[C@H](CO)NC(=O)[C@@H](NC(=O)[C@H](CC(=O)O)NC(=O)[C@H](CO)NC(=O)[C@@H](NC(=O)[C@H](Cc1ccccc1)NC(=O)[C@@H](NC(=O)CNC(=O)[C@H](CCC(=O)O)NC(=O)[C@H](C)NC(=O)[C@@H](N)Cc1cnc[nH]1)[C@@H](C)O)[C@@H](C)O)C(C)C)C(=O)N[C@@H](CCC(=O)O)C(=O)N[C@@H](Cc1ccccc1)C(=O)N[C@H](C(=O)N[C@@H](C)C(=O)N[C@@H](Cc1c[nH]c2ccccc12)C(=O)N[C@@H](CC(C)C)C(=O)N[C@H](C(=O)N[C@@H](CCCNC(=N)N)C(=O)NCC(=O)N[C@@H](CCCNC(=N)N)C(=O)NCC(=O)O)C(C)C)[C@@H](C)CC)C(=O)O`, the inhibition was -0.77%.

`N#C/C(=C\c1ccc(O)c(O)c1)C(=O)Nc1ccccc1`: the inhibition is 93.8%.

For `NS(=O)(=O)c1ccc(S(=O)(=O)Nc2cccc3c(Cl)c[nH]c23)cc1`, the inhibition amounted to 79.5%.

As to `CC(=O)N[C@H]1[C@H]([C@H](O)[C@H](O)CO)O[C@](O)(C(=O)O)C[C@@H]1O`, the inhibition was -7.16%.

`O=C(/C=C/c1ccc(O)c(O)c1)OCCc1ccccc1`: the inhibition is 13.8%.

`Oc1cccc(O)c1`: the inhibition came out at 5.02%.

In the case of `COc1cccc(/C=N/C=N/c2cccc(OC)c2)c1`, the inhibition came to 89.1%.

`O=C1c2cccc(O)c2C(=O)c2c(O)cccc21`: the inhibition turned out to be -4.52%.

Consider `O=C(Nc1cc2cc[nH]c2cn1)c1ccccc1`, for which the inhibition stood at 97.7%.

As for `CCN(CC)c1ccc(C(=C2C=CC(=[N+](CC)CC)C=C2)c2ccccc2)cc1`, the inhibition was determined as 58.6%.

For the molecule `Nc1nc(N)c2nc(-c3ccccc3)c(N)nc2n1`, the inhibition is 22%.

As for `CNCCCC1(c2ccccc2)OC(C)(C)c2ccccc21` (stereo not drawn), the inhibition is -1.2%.

For the molecule `CC(C)(C)[C@H]1CC[C@H](CC2=C(O)C(=O)c3ccccc3C2=O)CC1`, the inhibition amounted to 4.06%.

With `O=C1C[C@@H](c2ccccc2)Oc2cc(O)cc(O)c21`, the inhibition is 4%.

Regarding `CCCCn1ccc(N2CCC(c3ccccc3)CC2)c(Cl)c1=O`, the inhibition was determined as 42.8%.

For `CC(=O)NC[C@H]1CN(c2ccc(N3CCN(C(=O)CO)CC3)c(F)c2)C(=O)O1`, the inhibition is -2.46%.

Regarding `COc1cc(C[C@@H](CO[C@@H]2O[C@H](CO)[C@@H](O)[C@H](O)[C@H]2O)[C@H](CO[C@@H]2O[C@H](CO)[C@@H](O)[C@H](O)[C@H]2O)Cc2ccc(O)c(OC)c2)ccc1O`, the inhibition is -3.26%.

As to `COc1cccc(-c2cc(=O)c3ccccc3o2)c1N`, the inhibition was found to be 90%.

Take `O[C@H]1CC[C@H](Nc2nc(-c3ccccc3)nc3[nH]ccc23)CC1`: the inhibition was 2.15%.

In the case of `COc1cc2c(cc1OC)CN(C(=O)[C@@H](NCc1ccncc1)C(C)(C)C)CC2`, the inhibition was -4.01%.

`CCOC(=O)c1ccc(OC(=O)CCCCCNC(=N)N)cc1`: the inhibition is 22.4%.

In the case of `COc1ccc(C2CC(c3ccccc3)=NN2c2ccc(S(N)(=O)=O)cc2)cc1` (stereo not drawn), the inhibition is -2.13%.

As to `OC[C@H]1O[C@@H](c2ccc(F)c(Cc3cc4ccccc4s3)c2)[C@H](O)[C@@H](O)[C@@H]1O`, the inhibition worked out at -2.47%.

For `C#Cc1cccc(Nc2ncnc3cc(OCCOC)c(OCCOC)cc23)c1`, the inhibition worked out at 1.06%.

In the case of `CCCCc1nc2cc(/C=C/C(=O)NO)ccc2n1CCN(CC)CC`, the inhibition was found to be 97.3%.

As for `C[C@H](NCc1ccc(OCc2ccccc2F)cc1)C(N)=O`, the inhibition was 69.9%.

On to `COc1ccc(CNC(=O)c2sc3nc(C)cc(C)c3c2N)cc1`, for which the inhibition was 13.2%.

As to `O=S1(=O)N[C@H]2CCCN2c2ccccc21`, the inhibition was -6.18%.

`NC(=O)c1ccc2[nH]ccc2c1`: the inhibition was determined as -7.83%.

For the molecule `CC(C)Cc1ccc([C@@H](C)C(=O)NS(C)(=O)=O)cc1`, the inhibition was -2.75%.

Turning to `CSc1ccc(OCc2ncc([N+](=O)[O-])n2C)cc1`, the inhibition is 20.2%.

Take `N=C(N)NCCC[C@H](N)C(=O)NCC(=O)N[C@@H](CC(=O)O)C(=O)N[C@@H](CO)C(=O)O`: the inhibition is 5.37%.

Consider `O=C(O)c1cc(N2N=C(C(F)(F)F)/C(=C/c3ccc(-c4ccccc4)o3)C2=O)ccc1Cl`, for which the inhibition is -1.26%.

With `Cc1cc(/C(=C\Nc2ccc(Cl)cc2)C(=O)Nc2ccc(Cl)cc2)on1`, the inhibition was -2.63%.

As for `CCN(CC)c1ccc(/C=N/NC(=O)c2ccc(O)cc2)cc1`, the inhibition is 49.5%.

For `O=C(O)Cc1nn(Cc2nc3cc(C(F)(F)F)ccc3s2)c(=O)c2ccccc12`, the inhibition was -1.1%.

For `CN1CCC(NC(=O)c2cc(-c3c(O)cc(O)cc3Oc3ccc([N+](=O)[O-])cc3)on2)CC1`, the inhibition is -7.8%.

Regarding `Cc1ccc(S(=O)(=O)OCC(=O)Nc2ccc(C(=O)O)c(O)c2)cc1`, the inhibition is -5.6%.

Take `CC/C(=C(\c1ccc(OCCN(C)C)cc1)c1cccc(O)c1)c1ccccc1`: the inhibition is -4.47%.

`COc1ccc(-c2cc(=O)c3c(O)cc(O)cc3o2)cc1O`: the inhibition was determined as 52.3%.

On to `CC#C[C@@H](CC(=O)O)c1ccc(OCc2cccc(-c3ccc(C(F)(F)F)cc3)c2)cc1`, for which the inhibition stood at 5.76%.

Turning to `O=C(Nc1ccncc1)c1cc([N+](=O)[O-])ccc1Cl`, the inhibition is -9.26%.

Consider `Cc1cc(C)c(N)c(C#Cc2cccc(F)c2)n1`, for which the inhibition was 93%.

Turning to `CCCCOc1ccc(C(=O)Nc2ccc(F)cc2F)cc1`, the inhibition was 49%.

As to `N#Cc1cccc(C(=O)Nc2cc(-c3ccccc3)nn2-c2ccccc2)c1`, the inhibition was 12.2%.

Regarding `CCOC(=O)COc1ccc2c(=O)cc(-c3ccccc3)oc2c1`, the inhibition was found to be -3.12%.

Take `N#Cc1cc(F)cc(-c2nc(-c3ccc(F)cn3)no2)c1`: the inhibition is 42%.

As to `CCCCNc1ncc(-c2ccc(CN3CCOCC3)cn2)c(N[C@H]2CC[C@H](O)CC2)n1`, the inhibition is -9.04%.
